PubChem BioAssay AID811 (The Scripps Research Institute Molecular Screening Center, 2007)
The campaign covered roughly 16,000 compounds. About 10 (0.06%) were called active. Rule as the data show it: active = inhibition above about 45%; inactive = the rest. Many of the other results were omitted from the sample, so actives are more common in it than they were.

Biological target: Toll-like receptor 4 (Homo sapiens) (UniProt O00206)
Experiment: inhibitors of human TLR4-MyD88 binding (AID 811)
Conditions: Cell-based TLR4-MyD88 binding inhibition assay; at 10 µM; hits give high values

Sequence of Toll-like receptor 4 (Homo sapiens) (O00206 whole entry, looked up): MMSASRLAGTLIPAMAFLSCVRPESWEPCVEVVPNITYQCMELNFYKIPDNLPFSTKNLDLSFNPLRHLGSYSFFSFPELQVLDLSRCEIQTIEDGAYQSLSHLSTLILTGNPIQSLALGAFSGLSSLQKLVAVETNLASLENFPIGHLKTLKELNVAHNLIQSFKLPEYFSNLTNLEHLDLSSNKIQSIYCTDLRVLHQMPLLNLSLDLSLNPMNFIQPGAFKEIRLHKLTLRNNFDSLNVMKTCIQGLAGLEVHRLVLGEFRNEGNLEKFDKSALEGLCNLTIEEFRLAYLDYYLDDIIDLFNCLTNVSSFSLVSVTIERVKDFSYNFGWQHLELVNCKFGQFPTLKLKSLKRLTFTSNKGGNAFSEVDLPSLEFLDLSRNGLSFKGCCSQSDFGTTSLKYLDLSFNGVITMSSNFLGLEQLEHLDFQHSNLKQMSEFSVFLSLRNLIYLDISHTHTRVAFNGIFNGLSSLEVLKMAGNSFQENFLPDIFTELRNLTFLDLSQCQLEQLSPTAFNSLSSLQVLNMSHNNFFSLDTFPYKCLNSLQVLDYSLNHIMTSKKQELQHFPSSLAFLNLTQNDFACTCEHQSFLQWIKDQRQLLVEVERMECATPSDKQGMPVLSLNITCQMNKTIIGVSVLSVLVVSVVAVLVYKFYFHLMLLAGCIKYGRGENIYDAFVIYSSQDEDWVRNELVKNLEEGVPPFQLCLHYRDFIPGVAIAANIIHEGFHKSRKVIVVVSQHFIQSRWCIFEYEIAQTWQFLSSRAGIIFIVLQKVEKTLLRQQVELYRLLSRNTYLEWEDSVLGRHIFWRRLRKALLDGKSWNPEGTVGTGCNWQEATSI

inhibition, inactive:
CC1(C)CCc2cc(-c3ccnc(SCC(=O)c4ccccc4)n3)ccc2O1 -13.2%
N/C(=N\S(=O)(=O)c1ccc(Cl)cc1)N1CCOCC1 -3.11%
CCOC(=O)c1cc(C)n(-c2cccc([N+](=O)[O-])c2)c1-c1ccccc1 -2.88%
Cc1ccc2oc(=O)n(CC/C(N)=N/OC(=O)c3ccc(C(F)(F)F)nc3C)c2c1 8.34%
Cc1nn(C)c(C)c1Sc1nccc(-c2cccnc2)n1 -8.01%
O/N=C/c1sccc1Oc1ccccc1 0.35%
CCOC(=O)c1c(NS(=O)(=O)c2cccc3nsnc23)sc(C)c1C -17.3%
CSc1nc(N)c2ccccc2n1 -9.58%
N#CC(c1cc2ccccc2cn1)c1ccc2c(c1[N+](=O)[O-])C(=O)c1ccccc1C2=O (configuration not stated) 8.07%
O=C(O)c1nccnc1C(=O)NCCSCc1c(F)cccc1Cl -7.53%
O=c1[nH]c2ccccc2s1 2.88%
COC(OC)c1ccnc(SCC(=O)Nc2ccc(C(C)C)cc2)n1 -8.52%
Cc1ccc2sc(NC(=O)NC(=O)c3c(Cl)cccc3Cl)nc2c1 -10.8%
CCOC1=NC(C(F)(F)F)(C(F)(F)F)N=C(N2CCOCC2)O1 0.2%
O=C(CCc1ccc(O)cc1)N/N=C/c1cc(Cl)cc(Cl)c1O -1.07%
C/C(=N\O)C(C)(C)Nc1ccc(C(C)(C)C)cc1 0.91%
Cc1cc(NC(=O)c2cc(-c3ccccc3)c(C(F)(F)F)s2)no1 -1.45%
CCCCc1ccc(S(N)(=O)=O)cc1 -0.44%
O=S(=O)(CCSc1ccc(C(F)(F)F)cn1)CCSc1ccc(C(F)(F)F)cn1 2.94%
CC(C)(C)C(=O)NNC(=O)c1ccc(Oc2ccc(C3SCCS3)cc2)o1 -1.82%
O=C(CCSc1nc2ccccc2o1)N1CCc2cc([N+](=O)[O-])ccc21 -4.41%
CC(C)[C@H]1COC(c2cccc(C3=N[C@@H](C(C)C)CO3)n2)=N1 5.5%
CC(C)CC(F)Cc1cnc(=O)[nH]c1 (configuration not stated) -2.36%
CC(=O)OCC(=O)[C@@]1(O)[C@H](C)CC2C3CCC4=CC(=O)C=CC4(C)C3=CCC21C (some centres not stated) -5.02%
O=C(O)CC1(CC(=O)NCc2ccco2)CCCCC1 -10.3%
COC(=O)/C=C/c1cn(C2OCC(CO)C2O)c(=O)[nH]c1=O (configuration not stated) 5.73%
Cc1cc(C)nc(N/C=C(\C#N)S(=O)(=O)c2ccc(Cl)cc2)n1 -13%
CCOC(=O)CN1C(=O)/C(=C\c2ccc(C)o2)N=C1c1ccccc1 0.42%
O=C(O)c1ccccc1/C=N/Nc1cc(Cl)ccc1Cl -2.5%
COC(=O)c1sccc1-c1ccc(/C(C)=N/NC(N)=O)o1 0.98%
CC(C)CCOS(=O)(=O)c1ccc2c(c1)Cc1cc(S(=O)(=O)OCCC(C)C)ccc1-2 4.69%
N#CCCN(CCc1ccccn1)S(=O)(=O)c1ccc2c(c1)CCO2 3.85%
CCOC(=O)c1sc(SC)c(-c2ccccc2)c1N 2.9%
N#Cc1c(-c2cccs2)oc(-n2cccc2)c1-c1cc(Br)cs1 6.38%
Fc1cccc(Cl)c1CSc1nccn1-c1cccnc1 5.59%
O=C1C=C(SCC(=O)c2ccccc2)SC(c2ccc(Cl)cc2)C1 (configuration not stated) -2.02%
CN(C)C(=S)Nc1ccc(Br)cc1Cl -2.8%
Cc1onc(-c2ccccc2)c1C(=O)Nc1ccc(/C(C#N)=C/c2ccccn2)cc1 -8.57%
CN(C)C(=O)Nc1ccc(C(C)(C)C)cc1 -8.78%
Cc1nc(C(F)(F)F)ccc1C(=O)NC1CCCc2ccccc21 (configuration not stated) 0.52%
O=C(NNC(=S)Nc1ccccc1Cl)c1ccc(OC(F)(F)F)cc1 6.01%
CC(=O)OC1=CCC2C3CC[C@@]4(C)CC(OC(C)=O)CCC4(C)C3C(OC(C)=O)CC12C (some centres not stated) 5.37%
CC1(C)CC(=O)c2c(NCc3ccco3)sc(C#N)c2C1 8.27%
O=C(O)CC(CC(=O)N1CCOCC1)c1ccccc1 (configuration not stated) -5.3%
Cc1cc2c(cn1)C(=O)c1ccccc1-2 -3.73%
CSc1ccc(C(F)(F)F)cc1C(=O)/C=C/N(C)C -5.34%
N#CC(Cc1ccccc1)Sc1ccccc1 (configuration not stated) 5.75%
O=C(CSc1c(F)c(F)c(C(=O)O)c(F)c1F)Nc1cccc(C(F)(F)F)c1 7.76%
CSc1sc(C(=O)Nc2cccc(C(F)(F)F)c2)cc1S(=O)(=O)C(C)C 0%
Cc1cccc(-c2noc(NC(=O)O/N=C/c3ccccc3)n2)c1 5.92%
O=C(N/N=C/c1ccc(Cl)cc1Cl)/C(=C/c1cccs1)NC(=O)c1ccccc1 -7.21%
O=S(=O)(CCN1CCC(C(F)(F)F)CC1)c1ccccc1 -7.12%
COC(=O)c1cnc(Oc2ccc(N)cc2)cc1C(F)(F)F -9.53%
O=C(Nn1cnnc1)c1cccs1 1.09%
O=C(O)c1cnc(NCc2ccccc2)s1 -1.62%
CC(C)(C)NC(=O)N/N=C/c1[nH]ncc1Br 20.8%
O=[N+]([O-])c1ccc(C2CC2(Br)Br)cc1 (configuration not stated) 11.1%
N#Cc1c(C(F)(F)F)cc(-c2cccs2)nc1N1CCCCC1 -4.83%
FC(F)(F)c1ccc(-n2cn[nH]c2=S)cc1 -1.09%
O=C(Oc1ccc(Cl)cc1)c1snnc1-c1ccccc1 -12.5%
CSc1sc(C(N)=O)cc1C#N -2.28%
O=S(=O)(Nc1ccc2[nH]ccc2c1)c1cccs1 14.7%
CC(=O)Nc1ccc(C)cc1N=Cc1ccncc1 -3.13%
O=c1[nH]c2c(=O)[nH]c(=S)[nH]c2nc1/C=C(\O)c1ccccc1 -4.76%
N/C(=N\OC(=O)c1cccc(Cl)c1)c1ccc2nonc2c1 1.32%
O=C(NCc1ccccc1)c1cc2sccc2s1 3.11%
CC(=O)OCc1ccc(COC(C)=O)c(OC(C)=O)c1OC(C)=O -11.5%
Cc1cc(S(=O)(=O)O/N=C(\N)c2snnc2C)cc(C)c1F 11.7%
Cc1cc(-c2noc(-c3cccs3)n2)no1 -6.63%
COC(C)(OC)c1ccc(C#N)c(=S)[nH]1 -5.59%
O=C(OCc1ccco1)c1cnc(Nc2ccc(OC(F)(F)F)cc2)nc1C(F)(F)F 11.4%
O=C1CCN(Cc2ccccc2)C(=O)N1c1ccc2c(c1)CCO2 -14.4%
O=S(=O)(c1ccc(Cl)c(Cl)c1)N1CCc2c([nH]c3ccccc23)C1C(F)(F)F (configuration not stated) 0.92%
Cc1cc(/C(N)=N/OC(=O)c2cccs2)c(-c2ccccc2)o1 3.39%
N#CCSc1ccc2ccccc2c1 -1.93%
O=C(c1ccc(Oc2ccc(Cl)cc2)c([N+](=O)[O-])c1)N1CCCC1 0.91%
OCCNc1nc2ccccc2[nH]1 -3.29%
Cc1ccc2c(c1)C(=O)C(=O)S2 6.48%
Cc1ccc(CC(=O)c2cccnc2)cc1 3.89%
Cc1ccccc1NC(=O)NCc1ccco1 0.5%
CC(C)(C)NC(=O)[C@@H]1C[C@@H]2CCCC[C@@H]2CN1C(=O)c1ccno1 2.92%
O=C(NC(=O)c1ccno1)Nc1ccccc1Cl -1.38%
Cc1nc(C(=O)NNC(=S)Nc2ccccc2C(F)(F)F)cs1 -3.73%
CCCc1nc(N)ncc1C(=O)OCC -3.52%
OCCNC(=S)Nc1ccccc1-c1ccccc1 6.35%
Cc1ccc(S(=O)(=O)NNC(=O)c2ccccc2N)cc1 -4.45%
N/C(=N\OC(=O)c1ccc(Cl)cc1)c1cccc(CS(=O)(=O)c2ccccn2)c1 -5.81%
O=[N+]([O-])c1ccc2ncccc2c1-n1cccc1 2.94%
CC(CC(=O)O)Oc1ccc(Cl)cc1[N+](=O)[O-] (configuration not stated) -0.53%
Cc1ccc(N(C)NC(=O)Nc2ccc(Cl)cc2)nn1 12.1%
O=C(O)CCC(=O)Nc1ccc2c(c1)OCCCO2 -5.34%
Cn1c(CN2C(=O)CSc3ccc(C(F)(F)F)cc32)nnc1SCC(=O)c1ccccc1 -0.94%
O=S(=O)(c1ccc(Cl)s1)N1CCN(c2ccccc2)CC1 -1.65%
CSc1c(C#N)c(N)nc(SCC(=O)c2ccc(OC(F)F)cc2)c1C#N 1.37%
Cn1cnnc1SC/C=C/c1ccccc1 -13.5%
Cc1c(N/N=C(\C#N)c2nc3ccccc3[nH]2)c(=O)n(-c2ccccc2)n1C 3.99%
CCOC(=O)Cn1sc2nc(C)cc(C)c2c1=O -2.32%
CC1=CC(=O)C(CCC2=CC(=O)C(C)=CC2=O)=CC1=O -7.79%
Cc1cc2nsnc2cc1Cl 0.39%
O=C1C2C3C=CC(O3)C2C(=O)N1OCc1ccc(OC(F)(F)F)cc1 (configuration not stated) 4.1%
c1ccc(-n2cccc2)c(N2CCCCC2)c1 -11.1%
O=C(O)CCC(=O)Nc1ccccc1 0.27%
